HIV RNase H inh-1 = inhibitors of HIV-1 reverse transcriptase RNase H; 65,000 tested, 1.9% active; inhibition, % at 10 µM; P04585; RT-RNase H RNA/DNA duplex cleavage, fluorescence; in the data active = inhibition above about 50%
RmlC RmlD mix = inhibitors of RmlC and RmlD coupled enzymes | inhibition, % at 5.5 µM | RmlC/RmlD coupled enzyme inhibition, 384-well mixture HTS | AID 1532 | 110,000 tested, 0.39% active; in the data active = inhibition above about 30%, passing the limit was not always enough
HIV RNase H inh-2 = confirmation of HIV-1 reverse transcriptase RNase H inhibitors. shares compounds with HIV RNase H inh-1. Recombinant RT RNase H, fluorescent RNA/DNA duplex cleavage. inhibition, % at 10 µM. 1,000 tested, 39% active; in the data active = inhibition above about 48%
* hit, by the source's call; ? = inconclusive; / = not tested or not shown. Shown is part of a subset that was picked to be rich in hits.

SMILES	HIV RNase H inh-1	RmlC RmlD mix	HIV RNase H inh-2
CC(C)C(c1nnnn1C1CCCC1)N1c2ccccc2CC1C (stereo unspecified)	74*	2	9
Cc1ccccc1OCC(O)Cn1c(SC(C)C)nc2c1c(=O)[nH]c(=O)n2C (stereo unspecified)	67*	-9	-9
Cc1sc2c(=O)n3c(nc2c1C(=O)NC1CCCCC1)CCCCC3	/	13	/
Cc1cc(C)c(NC(=O)C(C)c2cccc(C(=O)c3ccccc3)c2)c(C)c1 (stereo unspecified)	/	4	/
O=c1cc(CSc2nnc(-c3cccs3)n2Cc2ccccc2)nc2sc3ccccc3n12	51*	-10	/
Fc1ccc(-n2[nH]nnc2=S)cc1N1CCCC1	63*	-5	-6
O=C(Cc1ccc(Br)cc1)N1CCN(c2ccccc2O)CC1	/	-17	/
C/C=C(\C)CN1CCN(c2ccc(C)cc2)CC1	/	-12	/
CCC/C=C(\CCC)C(NC(=O)CCc1ccccc1)c1ccc(C(F)(F)F)cc1 (stereo unspecified)	/	13	/
COC(=O)C(C)Sc1nc2c(c(=O)n(C)c(=O)n2C)n1CCC(C)C (stereo unspecified)	4	/	/
O=C(c1ccc2ccccc2n1)N1CCN(c2ccccc2O)CC1	/	-2	/
CC1CCN(S(=O)(=O)c2ccc(NC(=O)Cn3nnc(-c4ccccc4)n3)cc2)CC1	70*	-25	68*
CCn1c(-c2ccc(C(C)(C)C)cc2)n[nH]c1=S	64*	0	9
CCOc1ccccc1NC(=O)c1nc[nH]c1C(=O)Nc1ccccc1OCC	84*	26	?
CCOC(=O)c1c(NC(=O)c2ccco2)sc2c1CCCCC2	-46	-4	/
CCn1c(=O)cc(SCC(=O)N2CCOCC2)c2ccccc21	-28	13	/
COc1ccc(OC)c(S(=O)(=O)Nc2ccc(Oc3ccccc3)cc2)c1	/	5	/
COc1ccc(N/C(=C(/C(Cl)=C(Cl)Cl)[N+](=O)[O-])n2nnc3ccccc32)cc1OC	/	7	/
Cc1cc(NC(=O)c2cc(C3CC3)on2)n(-c2ccccc2)n1	-2	14	/
CC(=O)Oc1oc(-c2ccccc2)nc1C=Nc1ccccc1	/	20	/
O=C(CN1C(=O)c2ccccc2C1=O)Nc1ccc(-c2nc3ccccc3o2)cc1	66*	11	1
CC(C)Cn1c(Cc2ccccc2)n[nH]c1=S	/	-9	/
Cc1oc2c(C)c3oc(=O)c4c(c3cc2c1C)CCC4	-6	-8	/
CSc1nc2sc3c(c2c2nnnn12)CCCC3	51*	4	33
CCCCOc1ccccc1NC(=O)CC1SC(=NCC)N(CC)C1=O (stereo unspecified)	-9	-19	/
SMILES	HIV RNase H inh-1	RmlC RmlD mix	HIV RNase H inh-2
O=C(NCCCc1ccccc1)c1cnc2n(c1=O)CCS2	72*	14	32
CC(=O)N1CCN(c2nc3cc4c(cc3nc2NS(=O)(=O)c2ccccc2)OCCO4)CC1	1	14	/
Cc1cc(=O)oc2cc(OC(C)C)ccc12	-17	4	/
COC(=O)c1[nH]c2ccccc2c1NC(=O)C(C)N1CCN(C(=O)c2ccco2)CC1 (stereo unspecified)	/	10	/
CCSC1=C(C#N)C(c2ccc(OC)c(OC)c2)CC(=O)N1 (stereo unspecified)	-7	7	/
S=C(c1ccc(-c2ccc(Cl)c(Cl)c2)o1)N1CCOCC1	66*	8	0
CN(C(=O)CSc1nnc2ccccn12)C1CCS(=O)(=O)C1 (stereo unspecified)	/	5	/
O=C(C1=C[C@@H](c2ccc(C(F)(F)F)cc2)C[C@@H](OCCCCO)O1)N1CCN(Cc2ccc3c(c2)OCO3)CC1	/	15	/
CCN(CC)CCCN1C(=O)C(O)=C(C(C)=O)C1c1ccc(OC)cc1OC (stereo unspecified)	-5	/	/
Cc1ccc(NC(=O)Cn2nnc(C(=O)Nc3ccc(C)c(C)c3)c2N)cc1	67*	-17	59*
Cc1cc(=O)n2nc(N3CCC(C(=O)NCCC4=CCCCC4)CC3)sc2n1	-3	/	/
COc1ccc(-c2nn3c(COc4ccccc4)nnc3s2)cc1OC	68*	-5	11
Cc1cccc(N2C(=O)c3cccc4c(N(C)CCO)ccc(c34)C2=O)c1	-26	/	/
OCCn1c(CSc2nc3ccccc3n2CCO)nc2ccccc21	-6	10	/
COc1[nH]c(/N=C/c2ccccc2)c(C#N)c1C#N	53*	-4	5
CCCn1[nH]cc(SC)c(=O)c1=O	-5	-44	/
COC(C[C@@H](O)[C@H](C)[C@@H](O)COCc1ccccc1)OC	/	2	/
COc1ccc(CCNC(=O)CCCn2c(SCC#N)nc3ccccc3c2=O)cc1OC	-14	15	/
O=C(CCN1C(=O)COc2ccccc21)NCCCN1CCc2ccccc2C1	/	3	/
COc1ccc(Br)cc1C1CC(=O)N2CN(Cc3ccccc3)CSC2=C1C#N (stereo unspecified)	31	-3	/
COc1ccc(C(=O)NCC23C=CC(O2)C2C(=O)N(Cc4ccccc4)C(=O)C23)cc1 (stereo unspecified)	1	-10	/
COc1ccccc1CNC(=O)c1cc2c(=O)n(C)c3ccccc3c2n1C	89*	/	88*
